Screens as filed in PubChem.
The entries come from a sample that favours hits as a whole.
Integrin act MD = activators of alpha7 integrin expression for muscular dystrophy. Potency, µM (top dose mostly 38.3 µM), for inactives: top-dose activation, usual class: activators. AID 624291. 350,000 compounds, 0.064% hits. alpha7betagal myoblasts, beta-gal FDG fluorescence, 48 h;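 further: potency means the concentration at half of the fitted maximal effect; 100% = response of the positive control SU9516; nearly all actives have a fitted effect of over 60% in size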
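alpha7betagal+/- myoblasts (passage 13, 250/well) treated 48 h at 37C with compounds at 1:260 dilution of DMSO stock. Lysed, then beta-galactosidase activity read as FDG fluorescence (ex 480/em 540) after 30 min, with pre-read for autofluorescence.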
Apoferritin bind = candidate novel general anesthetic via apoferritin binding; Potency, µM (highest dose often 77.5 µM), inactives show at the highest dose activity change, negative = displacement, actives largely listed as inhibitors; P02791; 350,000 compounds, 0.074% hits; AID 485281; apoferritin/1-aminoanthracene competitive binding, fluorescence; further: potency means the concentration at half of the fitted maximal effect; on the % scale 0 is the no-effect control and ±100 the full control effect; nearly all actives have a fitted effect of over 20% in size
Target sequence (P02791 2-175 limits assumed): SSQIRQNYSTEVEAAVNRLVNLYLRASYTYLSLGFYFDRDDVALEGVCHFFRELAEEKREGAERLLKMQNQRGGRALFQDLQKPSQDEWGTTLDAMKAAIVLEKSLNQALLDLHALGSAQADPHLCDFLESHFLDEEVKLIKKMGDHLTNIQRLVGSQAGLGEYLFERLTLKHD
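Apoferritin-based anesthetic binding model; compound displacement of fluorescent 1-AMA measured as endpoint fluorescence after 10 minutes at room temperature, scaled to free-ligand and complex controls.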
Glioma ERSR ind = induces the endoplasmic reticulum stress response in human glioma cells; U87-MG GRP78 promoter luciferase reporter, 16 h; 420,000 compounds, 0.02% hits; Potency, µM, for the others: at the top dose activation, usual class: activators; further: potency means the concentration at half of the fitted maximal effect; series mostly up to about 76 µM; % of control where 0% means no effect; nearly all actives have a fitted effect of over 35% in size
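Stably transfected U87-MG glioma cells carrying a GRP78-based luciferase sensor; 16 h compound incubation. Luminescence end-point read 10 min after Bright-Glo addition at room temperature.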
N370S GC = N370S glucocerebrosidase modulation, Gaucher chaperone candidate | N370S GC spleen homogenate, 4MU-glucoside fluorescence | Potency, µM (doses to about 59.4 µM), without a hit: at the top dose activity change, negative = inhibition, usual class: inhibitors | 330,000 compounds, 0.092% hits | P04062;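 further: potency means the concentration at half of the fitted maximal effect; 0% = full enzyme activity and -100% = no enzyme basal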
ClpP mod = qHTS Assay for Activators of ClpP. ATP-dependent Clp protease proteolytic subunit (Bacillus subtilis (strain 168)), P80244. AID 651965, 2013. Potency, µM (titrated, usually from 57.5 µM), for the others: top-dose activity change, negative = active. purified B. subtilis ClpP, FRET peptide cleavage, 20 min. 340,000 compounds, 1.9% hits; active means well fitted falling curve with a large enough effect; inconclusive means small, poorly fitted or top-dose-only effect; inactive means no such curve, though single readings can be large or run the other way; further: potency means the concentration at half of the fitted maximal effect; the source files actives as falling curves though it sought activators and does not explain the sign; nearly all actives have a fitted effect of over 65% in size
Target sequence (P80244 whole entry, looked up): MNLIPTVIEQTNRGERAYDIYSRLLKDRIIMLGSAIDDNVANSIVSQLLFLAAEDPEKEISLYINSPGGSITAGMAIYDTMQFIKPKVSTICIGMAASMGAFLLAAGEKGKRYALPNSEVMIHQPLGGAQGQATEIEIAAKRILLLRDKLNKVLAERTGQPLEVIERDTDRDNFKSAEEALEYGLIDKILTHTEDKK
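ClpP 10 microg/mL final, pH 8 Tris/KCl buffer with BSA, glycerol, Tween-20; compound pinned in; FRET-FV substrate; RT 20 min; Ex320/Em430; ΔFRET vs ADEP 5.8 microM, DMSO, no enzyme.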
CBFb-RUNX1 inh = inhibitors of human CBF-beta and RUNX1 interaction; Q01196+Q13951; AlphaScreen CBFb-His/RUNX1-biotin binding, biochemical; Potency, µM (highest dose often 59.8 µM), without a hit: top-dose activity, negative = inhibition, actives largely listed as inhibitors; 230,000 tested, under 10 active; further: % of control where 0% means no effect
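Room-temperature protein-protein interaction test with 30 nM each of His-tagged CBF-beta and biotinylated RUNX1, 15 min with compound, then 90 min with nickel plus streptavidin beads. Signal read in AlphaScreen mode.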
Numbers without * were called inactive; ? = inconclusive; . = no result given; [ ] = dose if it differs, or a comment. Unless noted, the call rests on the fitted dose curve; in most records, active means well fitted curve in the direction sought with a large enough effect; inconclusive means small, poorly fitted or top-dose-only effect, or another doubt; inactive means no such curve, though single readings can be large; an effect the other way counts as inactive or inconclusive.

SMILES	Integrin act MD	Apoferritin bind	Glioma ERSR ind	N370S GC	ClpP mod	CBFb-RUNX1 inh
CCC(C)(C)NC(=O)C1CCN(c2nc(C)cc(C)n2)CC1	20%	-6%	-4%	9%	14µM*	-1%
Cc1cnc(C)c(-c2cccc3c2OC(CNC(=O)C2(c4ccc(Cl)cc4)CC2)C3)n1 (stereo not drawn)	.	.	-1%	.	.	.
COc1ccc(C2C(C#N)=C(SC)NC3=C2C(=O)CC(C)(C)C3)cc1 (stereo not drawn)	17%	-5%	-5%	-3%	-10%	5%
CCCCCCCCNc1ccccc1S(=O)(=O)NCc1ccccc1	-10%	.	3%	.	32µM*	.
Cc1ccc(-c2cc(C)nc3ncnn23)cc1	-6%	-11%	-6%	24%	5%	3%
COc1ccc(NS(=O)(=O)c2ccc(NC(=O)c3ccc(N(C)S(C)(=O)=O)cc3)cc2)c(OC)c1	-8%	-8%	-6%	0%	25µM*	3%
Cc1[nH]nc2c1-c1nc3ccccc3nc1C(C)(C)C2	-25%	-6%	-1%	5%	14µM*	5%
CC(C)(C)n1ncc2c(=O)n(Cc3cccc(C(F)(F)F)c3Cl)cnc21	.	.	0%	.	.	.
CCOC(=O)c1sc2nc(N3CCOCC3)c3c(c2c1N)CCN(Cc1ccccc1)C3	15%	-12%	-6%	2%	25µM*	2%
COc1ccc(CNC(=O)c2ccc(-c3ccccc3)cc2)cc1OC	?	-3%	-4%	17%	-1%	-4%
COc1ccc(C(=O)NCC2Cc3cccc(-c4cncnc4)c3O2)c(OC)c1OC (stereo not drawn)	.	.	-4%	.	.	.
Cn1c(=N)n(CC(O)c2cccc3ccccc23)c2ccccc21 (stereo not drawn)	-35%	-21%	-3%	-27%	8.9µM*	-2%
COc1cccc2c1Oc1ncccc1N(c1ccc(C(=O)NCc3ccccc3C)s1)C2	.	254%	-3%	.	32µM*	.
O=C(CN1CCCC1)N1CCCc2c1c(=O)oc1ccc(OCc3ccccc3)cc21	-56%	-16%	-4%	13%	32µM*	-4%
COc1ccc(CNC(=O)/C=C/c2cc3c(cc2Br)OCO3)cc1	11%	-16%	-5%	-7%	25µM*	6%
CS(=O)(=O)c1ccc(/C=C2\C=Cc3ccccc32)cc1	.	.	-2%	.	-1%	.
COc1ccc2oc(C(=O)OCC(=O)Nc3cc(S(=O)(=O)N4CCOCC4)ccc3C)c(C)c2c1	13%	.	-2%	-1%	.	.
CC(C)OCCCn1c(=N)c(C(N)=S)cc2c(=O)n3ccccc3nc21	-8%	161%	-1%	11%	14µM*	-9%
Cc1cc(C)n(CC(=O)N2CCC(n3c(C(C)C)nc4cccnc43)CC2)n1	.	.	-5%	.	.	.
CCOC(=O)[C@@H](C)N(C(=O)OC(C)(C)C)S(=O)(=O)N(Cc1ccccc1)[C@@H](C(=O)OC)C(C)C	.	.	-3%	.	2%	.
CC(=O)Nc1ccc(C2Nc3ccccc3C(=O)N2C2CCCCC2)cc1 (stereo not drawn)	-10%	13%	8%	-11%	28µM*	4%
COc1cc(NS(=O)(=O)c2ccc([N+](=O)[O-])cc2)c2ncccc2c1	.	-20%	.	16%	.	?
CCc1sc(-c2cc3cccc(OC)c3oc2=O)nc1-c1ccccc1	.	.	-3%	.	14µM*	.
C=CCN1C(=O)c2ccc(C(=O)N(C)CC(=O)Nc3ccccc3Br)cc2C1=O	18%	-10%	-5%	4%	22µM*	.
O=C(Nc1cccc(Nc2ccccc2)c1)c1cnn2c1NC(=C1CC1)C=C2C(F)F	.	.	-3%	.	-4%	.
SMILES	Integrin act MD	Apoferritin bind	Glioma ERSR ind	N370S GC	ClpP mod	CBFb-RUNX1 inh
COC(=O)Nc1ccc(=O)n(Cc2c(Cl)cccc2Cl)c1	14%	-8%	-7%	?	28µM*	4%
C=CCOc1c(CNc2ccc(C(=O)O)cc2)cccc1OCC	-6%	-7%	3%	.	-12%	2%
O=C(CC1SC(=O)N(c2ccccc2)C1=O)Nc1ccccc1 (stereo not drawn)	-8%	?	8%	0%	4%	-10%
COCC(=O)Nc1cc(C(=O)NC2CCCc3ccccc32)c2c(c1)nc(-c1ccncc1)n2C (stereo not drawn)	.	.	-1%	.	.	.
CC(C)N1CCN(C(=O)c2cnn(-c3nccc(-c4ccc5c(c4)OCO5)n3)c2-c2ccco2)CC1	.	.	-6%	.	.	.
Oc1ccccc1-c1nc(-c2cccs2)c(-c2cccs2)[nH]1	.	36%	-2%	.	14µM*	.
CCOc1ccc2nc(NC3=NC(c4ccc(OC)cc4)CC(=O)N3)nc(C)c2c1 (stereo not drawn)	-54%	-19%	-6%	-4%	32µM*	?
Cc1cc(NS(=O)(=O)c2ccc(NC(=O)c3ccccc3F)cc2)no1	12%	.	-1%	.	1%	.
Cn1cnnc1Sc1ccc(CN2CCOc3ccc(C4=Cc5ccccc5C4)cc3C2)o1	.	.	-1%	.	.	.
CC1CCCN(c2oc(-c3cccc4ccccc34)nc2C#N)C1 (stereo not drawn)	-8%[7.66 µM]	-4%	-2%	9%	3.2µM*	9%
COc1ccccc1C1/C(=C(/O)c2ccccc2)C(=O)C(=O)N1CC(C)C (stereo not drawn)	25%	-7%	0%	1%	1%	3%
COc1ccc(O)c(C(=O)c2cnn(-c3ccccn3)c2)c1	15%	-11%	11%	8%	.	-10%
C=CCNc1nc(N2CCCC2)nc2ccccc12	-43%	-3%	-6%	7%	32µM*	1%
COc1ccc(N2CCN(C(=O)c3ccccc3NS(=O)(=O)c3ccc(C)cc3)CC2)cc1	?	-20%	-1%	-5%	13µM*	.
CCOC(=O)CN[C@@H](C(=O)N1CC[C@H]1C(=O)NCc1ccc(/C(N)=N/O)cc1)C1CCCCC1	.	.	-3%	.	.	.
COc1cc2c(cc1NC(=O)COC(=O)C(CCSC)NC(=O)c1ccccc1Cl)oc1ccccc12 (stereo not drawn)	-9%	-7%	7%	?	25µM*	-3%
COc1ccc(CCNC(=O)CC(=O)N/N=C/c2ccc(C(=O)O)cc2)cc1OC	3%	2%	-2%	3%	14µM*	.
Cc1ccc(-c2nc3ncccc3o2)cc1NC(=O)Cc1ccc(Cl)cc1	-5%	30%	-1%	6%	-6%	8%
CCCCCCCCCC[n+]1ccc(/C=C/c2c(C)[nH]c3ccccc23)cc1	.	.	-12%	.	0%	.
c1ccc2nccnc2c1	.	.	-10%	.	-23%	.
